Assay results taken from article PMC5540273 (PLoS ONE, 2017).

Columns and labels:
Settings in all cases: concentration: 1 μM, replicates: in singlicate; n = 1
CDK8 = system: CDK8
CDK9 = system: CDK9
CDKL1 = system: CDKL1
CDKL2 = system: CDKL2
CDKL3 = system: CDKL3
CDKL5 = system: CDKL5
CHEK1 = system: CHEK1
CHEK2 = system: CHEK2
CIT = system: CIT
CLK1 = system: CLK1
CLK2 = system: CLK2
CLK3 = system: CLK3
CLK4 = system: CLK4
CSF1R-autoinhibited = system: CSF1R-autoinhibited
CSF1R = system: CSF1R
CSK = system: CSK
CSNK1A1L = system: CSNK1A1L
CSNK1A1 = system: CSNK1A1
CSNK1D = system: CSNK1D
CSNK1E = system: CSNK1E
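Note: KINOMEscan kinase panel screen.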

SMILES	%Inh (CDK8) [%]	%Inh (CDK9) [%]	%Inh (CDKL1) [%]	%Inh (CDKL2) [%]	%Inh (CDKL3) [%]	%Inh (CDKL5) [%]	%Inh (CHEK1) [%]	%Inh (CHEK2) [%]	%Inh (CIT) [%]	%Inh (CLK1) [%]	%Inh (CLK2) [%]	%Inh (CLK3) [%]	%Inh (CLK4) [%]	%Inh (CSF1R-autoinhibited) [%]	%Inh (CSF1R) [%]	%Inh (CSK) [%]	%Inh (CSNK1A1L) [%]	%Inh (CSNK1A1) [%]	%Inh (CSNK1D) [%]	%Inh (CSNK1E) [%]
O=C(Nc1n[nH]c2cc(-c3cccs3)ccc12)C1CC1 [SB-731284]	15	3	50	98.1	0	14	0	0	24	0	21	13	0	0	0	13	0	20	0	8
O=C1NC(=O)C(c2ccccc2Cl)=C1Nc1cccc(Cl)c1 [SB-342409]	0	0	16	11	0	0	7	0	7	54	73	7	28	0	33	0	9	0	16	17
COc1cc(Nc2ccnc3cc(-c4ccncc4)ccc23)cc(OC)c1OC.Cl [GW494610]	43	0	100	8	11	0	0	0	41	9	0	0	29	22	49	79	18	11	46	38
CCn1c(-c2nonc2N)nc2c(-c3ccccc3)ncc(OCCCN)c21.O=C(O)C(F)(F)F.O=C(O)C(F)(F)F [GSK260205]	1	0	7	31	0	0	0	0	98.9	14	0	5	4	0	2	0	46	69	94.2	98.7
COc1ccc(C2=C(Nc3cccc(O)c3)C(=O)NC2=O)cc1 [SB-390766]	0	0	0	7	32	3	2	0	4	86	84	22	85	0	0	15	7	0	94	20
COc1cccc(C2=C(Nc3cccc(O)c3)C(=O)NC2=O)c1 [SB-390771]	17	0	86	7	0	0	0	0	4	73	61	17	72	45	37	100	10	0	32	29
Cc1ccc(NC(=O)c2cccc(N3CCCCC3)c2)cc1-c1ccc(C(=O)NCC2CC2)cc1 [GSK1917008]	10	0	7	16	0	7	100	0	86	22	1	0	32	0	45	0	18	20	27	21
CN(c1ccc2c(c1)nc(NCc1ccccc1)n2C)c1ccnc(Nc2ccc(CS(C)(=O)=O)cc2)n1.Cl [GW811603]	79	15	20	0	16	9	0	0	55	31	0	43	0	80	100	14	0	36	0	18
COc1cccc(NC(=O)NCCNc2ccnc(Nc3ccc(F)cc3)n2)c1 [GSK1379879]	27	0	0	15	0	0	0	0	6	17	0	0	20	20	11	0	0	0	0	0
Cc1ccc(-c2ccc3occ(-c4ccc(S(C)=O)cc4)c3c2)nn1 (centres unmarked)	0	0	35	0	13	0	0	11	0	0	0	0	70	13	0	1	0	0	0	0
Nc1ncc(-c2ccc3nccc(-c4ccncc4)c3c2)cc1S(=O)(=O)N1CCCCC1 [GSK1693850]	45	5	0	27	0	0	1	23	31	81	67	49	72	0	4	0	0	0	24	54
Cn1cc(-c2ccc3c(c2)CCN3C(=O)Cc2cc(F)cc(C(F)(F)F)c2)c2c(N)ncnc21 [GSK2635225]	91.8	7	11	24	0	0	8	0	28	11	19	100	18	45	95.3	0	1	3	22	100
Cn1cc(-c2ccc3c(c2)CCN3C(=O)Cc2cc(F)cc(F)c2F)c2c(N)ncnc21 [GSK2634140]	88	3	8	29	0	3	9	0	36	16	0	24	16	0	87	0	17	0	13	47
Cc1ccc(O)cc1Nc1ccnc2cc(-c3ccc(CN4CCCCC4)o3)ccc12 [GW557777]	0	0	7	0	5	0	13	0	40	24	0	0	0	0	96.7	82	44	84	27	34
CC(C)c1nc(-c2ccc(F)c(NS(=O)(=O)c3c(F)cccc3F)c2)c(-c2ccnc(Nc3ccc(N4CCOCC4)nc3)n2)s1 [GSK1804250]	28	1	22	99.3	0	88	0	49	81	7	9	6	21	14	94.5	97.4	19	10	33	36
c1ccc(Oc2ccc(Nc3ccnc4cc(-c5ccc(CN6CCCCC6)o5)ccc34)cc2)nc1 [GW567143]	14	0	0	12	0	19	0	74	6	1	0	0	6	0	54	71	12	1	10	13
CN(c1ccc(NC(=O)Nc2cccc(Cl)c2)cc1)c1ccnc(N)n1.Cl [GW830707]	85	0	0	39	0	0	0	7	9	0	0	0	0	0	99.5	7	0	0	18	0

SMILES	%Inh (CDK8) [%]	%Inh (CDK9) [%]	%Inh (CDKL1) [%]	%Inh (CDKL2) [%]	%Inh (CDKL3) [%]	%Inh (CDKL5) [%]	%Inh (CHEK1) [%]	%Inh (CHEK2) [%]	%Inh (CIT) [%]	%Inh (CLK1) [%]	%Inh (CLK2) [%]	%Inh (CLK3) [%]	%Inh (CLK4) [%]	%Inh (CSF1R-autoinhibited) [%]	%Inh (CSF1R) [%]	%Inh (CSK) [%]	%Inh (CSNK1A1L) [%]	%Inh (CSNK1A1) [%]	%Inh (CSNK1D) [%]	%Inh (CSNK1E) [%]
CN(C)CCOc1ccc(-c2cc(-c3ccc(Cl)c(O)c3)c(-c3ccncc3)[nH]2)cc1.Cl.Cl [SB-684387]	38	18	28	39	0	0	7	33	90.8	32	1	5	3	30	5	7	2	23	77	94.6
Cl.O=C(Nc1ccc(Oc2ccc3[nH]c(NC(=O)c4ccco4)nc3c2)cc1)Nc1cc(C(F)(F)F)ccc1F [GW683134]	86	5	8	85	0	0	21	0	96.7	63	0	0	61	0	99.8	0	0	2	10	0
O=C(Nc1n[nH]c2nc(-c3ccccc3O)ccc12)C1CC1 [SB-711880]	0	0	42	98.5	17	0	3	0	0	66	16	0	11	16	0	0	76	25	0	0
CN(c1ccc(F)c(NC(=O)c2cccc(OC(C)(C)C#N)c2Cl)c1)c1ccc2nc(NC(=O)C3CC3)sc2n1	2	0	0	27	0	0	0	13	93.7	0	0	0	0	17	99.8	16	14	9	0	0
Cc1ccccc1CC(=O)N1CCc2cc(-c3cn(C)c4ncnc(N)c34)ccc21 [GSK2603346]	83	0	0	17	0	0	18	0	32	15	0	6	0	0	89	0	22	9	9	84
Cn1cc(-c2cnc(N)c3c(-c4ccc5c(c4)CCN5C(=O)Cc4ccccc4)csc23)cn1 [GSK2593074]	19	0	9	0	4	0	9	0	0	15	19	0	0	39	99.9	20	0	21	0	1
COc1cc(Nc2nccc(N3CCC(NS(=O)(=O)c4ccc(NC(C)=O)cc4)CC3)n2)cc(OC)c1OC [GSK1379825]	31	0	19	24	0	0	0	0	17	2	0	23	39	7	19	0	3	8	0	21
CC(C)c1nc(-c2cccc(NS(=O)(=O)c3c(F)cccc3F)c2)c(-c2ccnc(Nc3ccc(N4CCOCC4)nc3)n2)s1.Cl [GSK1723980]	6	75	74	98.9	24	97.8	0	13	97.5	0	0	0	0	0	52	96.5	0	95.1	0	10
Cc1cc(-c2ccnc(Nc3cccc(C#N)c3)n2)cc(C)c1O [GSK1440913]	30	52	1	89	99.1	24	0	0	94	99	89	91.5	95.8	13	14	0	30	0	76	90.3
O=C(O)C(F)(F)F.O=c1[nH]ccc2nc(N[C@@H]3CCNC3)nc(Nc3ccc4c(c3)S(=O)(=O)CC4)c12 [GSK2181306]	0	30	40	44	0	0	98.3	82	84	74	95	17	80	0	86	5	90	97.7	96.7	96.3
Cl.Cl.NC(CNC(=O)c1cc(Br)c(-c2ccnc3[nH]ccc23)s1)c1ccccc1 (centres unmarked) [GSK1322949]	60	15	12	26	0	5	0	46	98.1	90.9	88	73	91.5	7	29	0	47	87	89	90.8
CCNc1nccc(-c2c(-c3ccc(F)cc3)ncn2C2CCN(C)CC2)n1	0	0	30	0	0	0	7	0	30	35	45	0	13	0	0	25	56	93	98.6	99.9
CN(C)CCNS(=O)(=O)c1ccc(-c2ccnc3[nH]ccc23)cc1 [GSK977620]	0	0	0	8	0	0	35	27	27	88	92.3	70	94.4	0	27	0	16	29	38	48
CC(C)NCC(Cc1ccccc1)NC(=O)c1cc(Br)c(-c2ccnc3[nH]ccc23)s1.Cl.Cl (centres unmarked) [GSK1383281]	34	0	17	11	0	0	0	39	53	40	44	22	25	0	46	6	5	0	26	33
COc1cccc(-c2nc(-c3ccccc3)[nH]c2-c2ccncc2)c1 [SB-610250]	30	0	20	23	0	8	0	0	47	29	0	27	8	0	2	0	19	47	66	68
COc1ccc(NC(=O)c2ccoc2)cc1-c1ccc(C(=O)NCC2CC2)cc1 [GW810437]	38	16	11	0	2	6	0	0	0	0	16	0	6	3	7	0	8	0	0	3
Cc1cccc(Nc2nc(NCCN)ncc2C(N)=O)c1 [GSK1292139]	37	0	0	7	0	0	82	75	80	23	22	47	0	23	88	22	76	72	52	84
